# Source: PubChem BioAssay AID686979 (National Center for Advancing Translational Sciences (NCATS), 2013)
# Out of some 420,000 compounds screened, about 50,000 (12%) were called active. Another 26% or so got no clear call; they are omitted. The call rests on the fitted dose curve; in most records, active means well fitted inhibition curve with a large enough effect; inconclusive means small, poorly fitted or top-dose-only effect; inactive means flat fitted curve, though single readings scatter. Shown is part of a subset that was picked to be rich in actives.
# Experiment: qHTS for Inhibitors of human tyrosyl-DNA phosphodiesterase 1 (TDP1): qHTS in cells in presence of CPT; further: nearly all actives have a fitted effect of over 55% in size
# Details: chicken DT40 Tdp1-/-;hTDP1 cells + 20 nM CPT, ATP luminescence, 48 h; series mostly up to 46.2 µM; activity change, negative = growth inhibition: at the top concentration
# In short: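 Chicken DT40 Tdp1-/- cells stably complemented with human TDP1 were seeded at 400 cells/well in medium containing 20 nM camptothecin, exposed to pin-transferred compounds, and grown at 37 °C for at least 48 hr. Viability was read as ATP luminescence.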
# On the % scale 0 is the no-effect control and ±100 the full control effect; potency means the concentration at half of the fitted maximal effect.
Compound,"activity change, negative = growth inhibition",Potency
CC(=O)c1ccc(S(=O)(=O)Nc2ccc(-c3ccc4nncn4n3)cc2)cc1,,inactive
O=C(COC(=O)/C=C/c1cn(-c2ccccc2)nc1-c1cccnc1)Nc1ccc(Cl)cc1Cl,,9.2 µM (active)
COCCCn1c(C(=O)NC2CCCCC2)cc2c(=O)n3cccc(C)c3nc21,,18.4 µM (active)
COc1ccc(NC(=O)CSc2nnc(C3CC3)n2C)cc1S(=O)(=O)N1CCCCC1,-20.3% (inactive),
CN(CC1CCCO1)S(=O)(=O)c1ccc(C(=O)Nc2ccc([N+](=O)[O-])cc2)cc1 (centres undefined),,23.1 µM (active)
COCCn1c(C)cc(C(=O)COC(=O)CNC(=O)c2ccco2)c1C,-17% (inactive),
O=C(NCCCn1ccnc1)C1CCCN(S(=O)(=O)c2cc(Cl)ccc2Cl)C1 (centres undefined),-12.4% (inactive),
Cc1cc(C#N)c(SCC(N)=O)nc1-c1ccc(F)cc1,-6.67% (inactive),
CCn1c(SCC(=O)c2ccc(Cl)s2)nnc1-c1cccs1,-29.9% (inactive),
O=C(N/N=C/c1ccccn1)C12CC3CC(CC(C3)C1)C2,-3.23% (inactive),
CCCC1NC(=O)NC(C)=C1C(=O)OCC (centres undefined),13.2% (inactive),
O=C(c1ccc(=O)oc1)N1CCC(C(O)(c2ccccc2)c2ccccc2)CC1,6.45% (inactive),
O=C(COC(=O)CCc1nc2ccccc2c(=O)[nH]1)Nc1ccc(N2CCOCC2)cc1,-14.7% (inactive),
O=C(NNS(=O)(=O)Cc1ccccc1)c1ccc([N+](=O)[O-])cc1,-13% (inactive),
COc1ccc(NC(=O)C[C@H]2C(=O)N(CCc3ccccc3)C[C@@H]2C)cc1,-20.8% (inactive),
CCc1noc(C)c1C(=O)N1CCCSC1=Nc1ccccc1OC,-7.02% (inactive),
CC1CCN(c2oc(-c3ccccc3F)nc2C#N)CC1,,16.4 µM (active)
O=C1/C(=C/c2cccs2)SC(=S)N1C1CCS(=O)(=O)C1 (centres undefined),,14.6 µM (active)
CCN(CC)C(=O)COc1coc(CN2CCN(Cc3ccccc3)CC2)cc1=O,-2.36% (inactive),
COC(=O)[C@H](C)NC(=O)Nc1ccc(OC(F)(F)F)cc1,9.83% (inactive),
COc1ccccc1-n1c(-c2cc(-c3ccco3)[nH]n2)n[nH]c1=S,-13% (inactive),
CCOCCCNC(=O)C1(O)c2cc(Br)ccc2NC(=O)N1c1ccc(C)c(C)c1 (centres undefined),9.66% (inactive),
COc1ccc(NC(C)=O)cc1NC(=O)CN1CCN(C2c3ccccc3-c3ccccc32)CC1,-11.4% (inactive),

Compound,"activity change, negative = growth inhibition",Potency
Cc1cc(C(=O)CSc2nc(N)cc(=O)[nH]2)c(C)n1-c1cccc(F)c1,,7.31 µM (active)
Cc1ccc(NC(=O)C(C)Sc2nnc(C3CC3)n2C2CC2)cc1S(=O)(=O)N1CCOCC1 (centres undefined),-20.8% (inactive),
Cc1oc(-c2ccccc2Cl)[n+]([O-])c1C,,14.6 µM (active)
Cc1ccc(C)c(NC2=NCC(=O)N2c2ccc3c(c2)OCCO3)c1,-1.47% (inactive),
CC(C)CC(NS(=O)(=O)c1ccc2c(c1)oc(=O)n2C)C(=O)NCc1ccccc1Cl (centres undefined),8.64% (inactive),
COc1ccc(CCNC(=O)CCCCn2c(=O)c3ccccc3n(Cc3ccccc3C)c2=O)cc1OC,,20.6 µM (active)
Cc1ccc2nc(C)cc(N/N=C/c3ccc(F)cc3)c2c1,-0.865% (inactive),
O=[N+]([O-])c1ccc(S(=O)(=O)Nc2cccc(-c3ccc(N4CCCC4)nn3)c2)cc1,-9.13% (inactive),
Cc1cc(C)cc(Oc2c(C(F)(F)F)oc3cc(OCC(=O)O)ccc3c2=O)c1,-5.4% (inactive),
O=C(COC(=O)CCOc1ccccc1)Nc1cc(S(=O)(=O)N2CCCCC2)ccc1Cl,7.55% (inactive),
Cc1cc(C(F)(F)F)nn1-c1nc(-c2ccco2)cc(C(F)(F)F)n1,-1.24% (inactive),
C#CCOCCOCCOCCNc1nc(N2CCN(C(=O)[C@H](CCC(=O)O)n3cc(CN)nn3)CC2)nc(N2CCN(C(=O)[C@H](CCC(=O)O)n3cc(CN)nn3)CC2)n1,33% (inactive),
CC(C)(C)c1ccc(C(=O)Nc2ccc3c(c2)CCCN3C(=O)c2cccs2)cc1,,5.8 µM (active)
CCC(=O)N1CCc2cc(Br)cc(S(=O)(=O)CCC(=O)NCc3ccccc3OC)c21,-2.41% (inactive),
C/C(=N\NC(=O)Cc1ccc(Br)cc1)c1cccnc1,-24.7% (inactive),
O=C(CCNC(=O)c1ccccc1)NN=Cc1ccc(Br)o1,0.385% (inactive),
COc1ccccc1CNC(=O)CN1CCC(n2cnc3cc(F)ccc32)CC1,-7.82% (inactive),
CCCN(CCC)CCCNC(=O)Cn1cc2c(n1)-c1c(oc(C(=O)N3CCCC3)c1C)CC2,-4.28% (inactive),
O=C(c1ncn2c1c(=O)[nH]c1ccccc12)N1CCc2ccccc2C1,-1.67% (inactive),
O=C(Cc1ccccc1)N1N=C(c2ccncc2)CC1(O)C(F)(F)F (centres undefined),4.64% (inactive),
COc1cccc(/C=C/C(=O)OCC(=O)N2CCN(c3ccccc3)CC2)c1,-21.8% (inactive),
COc1ccc(CCNC(=O)CCCn2c(=O)c3ccccc3n(Cc3ccc(F)cc3Cl)c2=O)cc1OC,4.7% (inactive),
Cc1cccc(N2C(=O)N3[C@H](c4ccc(F)cc4)[C@@H]4C(=O)N(C5CCCCC5)C(=O)[C@@H]4[C@]3(Cc3ccccc3)C2=O)c1,-2.11% (inactive),

Compound,"activity change, negative = growth inhibition",Potency
CCOC(=O)c1ccc2[nH]c(C)c(CN3CCN(C)CC3)c(=O)c2c1,12.7% (inactive),
CSc1cccc(NC(=O)CSc2ccccc2)c1,-0.186% (inactive),
CS/C(=C\[N+](=O)[O-])Nc1ccc(C)cc1,2.33% (inactive),
Cc1cc(C)c(C2C3=C(Nc4c2c(C)nn4-c2ccccn2)c2ccccc2C3=O)c(C)c1 (centres undefined),,13 µM (active)
O=C1NC(=O)C(CCc2ccccc2)(c2ccccc2)N1 (centres undefined),-13.1% (inactive),
CCN(C(=O)Cc1c(C(=O)O)n(CC)c2ccccc12)c1ccccc1C,,inactive
CN(C(=O)CSc1nc2ccccc2n1Cc1ccccc1C#N)c1ccccc1,,14.6 µM (active)
COc1ccc(OCCCC(=O)OC(C)C(=O)Nc2ccccc2[N+](=O)[O-])cc1 (centres undefined),4.09% (inactive),
CCS(=O)(=O)C1=NSC2=NC(=O)/C(=C\c3ccc(OS(=O)(=O)c4ccccc4)cc3)C(=N)N21,-10.9% (inactive),
CSCCC(NC(=O)c1ccc(Cl)cc1Cl)C(=O)NNC(=O)c1csc(N2CCOCC2)n1 (centres undefined),4.89% (inactive),
CC(C)CC(=O)NC(=S)Nc1cc(C(=O)O)ccc1Cl,-1.14% (inactive),
Cc1nn(C)cc1S(=O)(=O)N1CCN(c2ccc(F)cc2)CC1,-1.16% (inactive),
Cc1ccc(C)c(NC(=O)CN(C)C(=O)c2ccc3ncsc3c2)c1,-23% (inactive),
CCc1ccc(NC(=O)Cn2nc(C)c([N+](=O)[O-])c2C)cc1,-26% (inactive),
CC(=O)N1CCCc2cc(S(=O)(=O)N3CCC(C(=O)NC4CCCCC4)CC3)ccc21,6.44% (inactive),
O=C(c1cccc(C(=O)N2CCN(c3ccc(F)cc3)CC2)c1)N1CCN(c2ccc(F)cc2)CC1,,14.6 µM (active)
COc1cccc(NC(=O)COC(=O)/C=C/c2ccco2)c1,-23% (inactive),
COc1ccc(-c2csc(-c3cccs3)n2)cc1OC,-22.2% (inactive),
O=C(/C=C/[C@H]1O[C@@H](n2cnc3c(NC(=O)c4ccccc4)ncnc32)[C@H](O)[C@@H]1O)NCc1ccccc1,-25.5% (inactive),
COCCN(Cc1cc2cc3c(cc2nc1Cl)OCO3)C(=O)c1cccc(C)c1,,7.31 µM (active)
O=C(Cc1ccc(Br)cc1)NCCc1ccccc1,-16.5% (inactive),
O=C(CN1CCN(c2ncccn2)CC1)Nc1ccccc1C(F)(F)F,-23.1% (inactive),
CCN(C(=O)C1CCCN(c2nc(-c3ccc(OC)cc3)no2)C1)c1ccc(OC)cc1 (centres undefined),,16.4 µM (active)
